Bioassay records as filed in PubChem.
Compounds with a hit are over-represented: about 4.7% of the library has one in this group of screens.
D1 ag: activates the human D1 dopamine receptor | 1% of 360,000 active | AID 504660 | HEK293 T-REx D1 cells, calcium flux, agonist mode | activation, % at 2 µM
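Inducible HEK293 T-REx D1 cells, force-coupled to calcium signalling, were plated at 4000 cells/well with tetracycline and held overnight at 30 C. After no-wash calcium dye loading, compound-evoked calcium rise over 180 s flagged agonists.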
D1 potentiator: potentiators of human D1 dopamine receptor | potentiation, % at 10 µM | 0.036% of 360,000 active | P21728 | HEK293 TREx D1 cells, calcium flux, dopamine EC20 potentiation | AID 504651; in the data active = potentiation above about 30%
TRHR enhancer-1: allosterically enhances the human TRH receptor | P34981 | TRHR cells, fluo-8 calcium fluorescence, EC20 TRH enhancement | enhancement, % at 2 µM | 0.66% of 360,000 active; in the data active = enhancement above about 30%
Target sequence (P34981 whole entry, looked up): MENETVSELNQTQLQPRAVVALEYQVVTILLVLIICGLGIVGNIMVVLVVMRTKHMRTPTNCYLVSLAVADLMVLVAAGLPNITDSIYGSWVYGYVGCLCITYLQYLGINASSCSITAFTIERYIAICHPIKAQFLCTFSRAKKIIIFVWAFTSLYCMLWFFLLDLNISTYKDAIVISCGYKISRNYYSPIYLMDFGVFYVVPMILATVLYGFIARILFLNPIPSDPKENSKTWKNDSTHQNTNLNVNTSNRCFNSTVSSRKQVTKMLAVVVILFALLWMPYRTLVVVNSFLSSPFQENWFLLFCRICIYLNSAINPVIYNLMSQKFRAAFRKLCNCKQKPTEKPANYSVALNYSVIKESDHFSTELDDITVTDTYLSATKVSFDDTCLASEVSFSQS
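Enhancer read-out: after compound pinning and an initial kinetic agonist-mode read, an EC20 of TRH (10 nM final) was injected and fluo-8 calcium signal (Ex 480/Em 530) followed at 1 s/cycle for 100 cycles in TRHR-expressing cells.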
TRHR agonist-1: activates the human TRH receptor; 0.18% of 360,000 active; P34981; TRHR cells, calcium flux fluo-8, FDSS agonist mode; activation, % at 2 µM
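Steps: seed TRHR cells overnight; add fluo-8 no-wash Ca dye, RT 30 min–1.5 h; record 10 s baseline; pin-transfer compounds; monitor fluorescence 1 cycle/s for the agonist window. Calcium increases flag candidate agonists.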
D1 antag: human D1 dopamine receptor antagonism. HEK293 TREx D1 cells, calcium flux, dopamine EC80; stronger effect = lower value. activity change, negative = inhibition, % at 10 µM. 3.2% of 360,000 active; in the data active = activity change below about -30%
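Using tetracycline-induced force-coupled D1 Hek293 cells and a calcium dye, signals were followed for 180 s after compound, then for 180 s after EC80 dopamine, to detect inhibitors.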
TRHR enhancer-2: human TRH receptor allosteric enhancement confirmation. 970 tested, under 10 active. shares compounds with TRHR enhancer-1. TRH receptor cell assay, enhancer confirmation qHTS. activity change, negative = inhibition, % at 46.1 µM. AID 493076; active = well fitted curve in the direction sought with a large enough effect; inconclusive = small, poorly fitted or top-dose-only effect, or another doubt; inactive = no such curve, though single readings can be large; an effect the other way counts as inactive or inconclusive;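 also: compound effect scored on response to added TRH at EC20 of 10 nM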
TRHR agonist-2: confirmation of human TRH receptor agonists; TRHR-expressing cells, agonist activation read-out; Potency, µM (titrated, usually from 46.1 µM), actives largely listed as activators; shares compounds with TRHR enhancer-1; AID 493078; 8% of 970 active; active = well fitted curve in the direction sought with a large enough effect; inconclusive = small, poorly fitted or top-dose-only effect, or another doubt; inactive = no such curve, though single readings can be large; an effect the other way counts as inactive or inconclusive; also: nearly all actives have a fitted effect of over 75% in size
A number is an active result. Rule as the data show it, unless noted: active = activation above about 30%; inactive = the rest.

What do the screens show for `Cc1ccccc1-c1nc(CS(=O)CC(=O)N2CCC3(CC2)OCCO3)c(C)o1` (stereo not drawn)?
D1 ag: inactive; D1 potentiator: inactive; TRHR enhancer-1: 41.6; TRHR agonist-1: inactive; D1 antag: inactive; TRHR enhancer-2: inactive; TRHR agonist-2: inactive

Results for Cc1ccc(-n2c(/C=C/c3ccc(Br)s3)nc3ccccc3c2=O)cc1 ?
D1 ag: inactive; D1 potentiator: inactive; TRHR enhancer-1: inactive; TRHR agonist-1: inactive; D1 antag: inactive

Results for CCOC(=O)C1(CCc2ccccc2)CCN(Cc2csc(C(C)=O)c2)CC1 ?
D1 ag: inactive; D1 potentiator: inactive; TRHR enhancer-1: inactive; TRHR agonist-1: inactive; D1 antag: inactive

Results for O=C(Nc1ccon1)c1cccn(Cc2cccc([N+](=O)[O-])c2)c1=O ?
D1 ag: inactive; D1 potentiator: inactive; TRHR enhancer-1: inactive; TRHR agonist-1: inactive

What do the screens show for `CCCc1nc(SC)ncc1C(=O)Nc1ccc(Cl)cc1C(=O)c1ccccc1`?
D1 ag: inactive; D1 potentiator: inactive; TRHR enhancer-1: inactive; TRHR agonist-1: inactive; D1 antag: inactive

Results for CCC1(C)OC(c2ccccc2)=C/C(=C/C=C2C(=O)NC(=O)NC2=O)O1 (stereo not drawn) ?
D1 ag: 108.1; D1 potentiator: inactive; TRHR enhancer-1: inactive; TRHR agonist-1: 41.1; D1 antag: inactive; TRHR enhancer-2: inactive; TRHR agonist-2: inconclusive

What do the screens show for `CCCCCn1c(N)c(C(=O)NCCN2CCOCC2)c2nc3ccccc3nc21`?
D1 ag: inactive; D1 potentiator: inactive; TRHR enhancer-1: inactive; TRHR agonist-1: inactive; D1 antag: inactive

What do the screens show for `CC(Cc1ccccc1)N1C(=O)c2ccccc2C1=O` (stereo not drawn)?
D1 ag: inactive; D1 potentiator: inactive; TRHR enhancer-1: 54.9; TRHR agonist-1: inactive; D1 antag: inactive; TRHR enhancer-2: inactive; TRHR agonist-2: inactive

How did O=C1NC(=O)N(c2cccc(Cl)c2)C(=O)/C1=C\c1ccc(Sc2nc3ccccc3[nH]2)o1 do in these assays?
D1 ag: 63.5; D1 potentiator: inactive; TRHR enhancer-1: inactive; TRHR agonist-1: 47.2; D1 antag: inactive; TRHR enhancer-2: inactive; TRHR agonist-2: inconclusive

Results for Cc1cccc(CSc2nc3c(cc2C#N)CN(C)CC3)c1 ?
D1 ag: inactive; D1 potentiator: inactive; TRHR enhancer-1: inactive; TRHR agonist-1: inactive; D1 antag: inactive

Results for O=C(CN1CC=C(c2ccccc2)CC1)NC(=O)NCc1ccccc1 ?
D1 ag: inactive; D1 potentiator: inactive; TRHR enhancer-1: 61.6; TRHR agonist-1: inactive; D1 antag: inactive; TRHR enhancer-2: inconclusive; TRHR agonist-2: inactive

Results for O=C(NCCN1CCOCC1)c1ccc(Cl)nc1 ?
D1 ag: inactive; D1 potentiator: inactive; TRHR enhancer-1: inactive; TRHR agonist-1: 74.9; D1 antag: inactive; TRHR enhancer-2: inactive; TRHR agonist-2: inactive
